Assay results as given in PubChem BioAssay (NCATS).
Inconclusive results are not listed. A number with no mark means an inactive call. Activity calls are given as the source filed them. Calls follow the shape of the dose curve; as a rule, active = well fitted cell-killing curve with a large enough effect; inconclusive = small, poorly fitted or top-dose-only effect, or effect the other way; inactive = no such curve, though single readings can be large or run the other way.

Assays:
[1] = Viability qHTS for spleen associated tyrosine kinase inhibitor (SYKi) naive MV4-11 cells (AID 1963823); details: MV4-11 AML viability, CellTiter-Glo luminescence, 72 h; series mostly up to 45 µM; also: nearly all actives have a fitted effect of over 40% in size
Outline: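 SYKi-naive MV4-11 AML cells, 500 per well, were exposed to library compounds for 72 hr at 37 C, 5% CO2. Viability was then read by CellTiter-Glo luminescence after 10 min at room temperature.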

[2] = Viability qHTS for spleen associated tyrosine kinase inhibitor (SYKi) drug resistant MV4-11 cells (AID 1963824); details: SYKi-resistant MV4-11 viability, CellTiter-Glo, 72 h; series mostly up to 45 µM; also: nearly all actives have a fitted effect of over 35% in size
Outline: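 SYK-inhibitor-resistant MV4-11 AML cells were seeded at 500 per well onto compound and cultured 72 hours (37 °C, 5% CO2). CellTiter-Glo was then added, and after 10 min at room temperature, luminescence gave viability.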
Potency is read from the fitted curve at half-maximal effect.

`CC1(CO)CC[C@]2(C(=O)O[C@@H]3O[C@H](CO)[C@@H](O)[C@H](O)[C@H]3O)CC[C@]3(C)C(=CCC4[C@@]5(C)C[C@H](O)[C@H](O[C@@H]6OC[C@@H](O)[C@H](O)[C@H]6O)[C@@](C)(CO)C5CC[C@]43C)C2C1` (some centres undefined) showed a viability (% of control) [1] of 88.9% [at 9.25 µM] and a viability, % of control [2] of 101% [at 9.25 µM].
In the case of `COC1CC(=O)C23C(=O)NC(Cc4c[nH]c5ccccc45)C2C(C)C2(C)OC2C3/C=C/CC(C)CC1O` (centres undefined), the Potency [1] is reported as 3.99 µM (active) and the Potency [2] is reported as 4.47 µM (active).
In the case of `COc1cc(/C=C/C(=O)O[C@@H]2O[C@H](CO)[C@@H](O)[C@H](O)[C@H]2O)ccc1O`, the Potency [1] is reported as “inactive” and the Potency [2] is reported as “inactive”.
In the case of `COc1cc(/C=C/C(=O)O[C@H]2[C@H](O)[C@@H](CO)O[C@@]2(CO)O[C@H]2O[C@H](CO)[C@@H](O)[C@H](O)[C@H]2O)ccc1O`, the Potency [1] is reported as “inactive” and the Potency [2] is reported as “inactive”.
In the case of `O=C(O)CCc1cccc(O)c1O[C@@H]1O[C@H](CO)[C@@H](O)[C@H](O)[C@H]1O`, the Potency [1] is reported as “inactive” and the Potency [2] is reported as “inactive”.
With `O=C(CCCCC1CCCCC1)N1CCC(c2cnc[nH]2)CC1` the Potency [1] was 13 µM (active) and the Potency [2] was 8.2 µM (active).
For `C[C@@H]1O[C@@H](O[C@@H]2[C@@H](O)[C@H](O[C@@H]3[C@@H](O)[C@@H](O)[C@H](O[C@H]4[C@H](OC(=O)[C@]56CCC(C)(C)C[C@H]5C5=CCC7[C@@]8(C)C[C@H](O)[C@H](O[C@@H]9O[C@H](C(=O)O)[C@@H](O)[C@H](O)[C@H]9O)[C@@](C)(CO)C8[C@H](O)C[C@@]7(C)[C@]5(C)CC6)OC[C@H](O)[C@@H]4O)O[C@H]3C)OC[C@H]2O)[C@H](O)[C@H](O)[C@H]1O` (some centres undefined), the viability (% of control) [1] was 78.4% [at 9.25 µM] and the viability, % of control [2] was 89.9% [at 9.25 µM].
In the case of `COC(=O)c1cc(OC)c(O[C@@H]2O[C@@H](C)[C@H](O)[C@@H](O)[C@H]2O)c(OC)c1`, the Potency [1] is reported as “inactive” and the Potency [2] is reported as “inactive”.
With `C/C1=C\CCC2=CC(OC2=O)C(C)(C)/C=C/C1=O` (centres undefined) the Potency [1] was 4.61 µM (active) and the Potency [2] was 2.31 µM (active).
With `CC1CCCC(O)CC(=O)c2c(O)cc(O)cc2CC(=O)O1` (centres undefined) the Potency [1] was 3.21 µM (active) and the Potency [2] was 2.02 µM (active).
For `CC12CC(c3ccoc3)OC(=O)C1CCC1(C)C2CCC(O)C1(C)O` (centres undefined), the Potency [1] was “inactive” and the Potency [2] was “inactive”.
Work on `CC1(CO)CC[C@]2(C(=O)O[C@@H]3O[C@H](CO)[C@@H](O)[C@H](O)[C@H]3O)CC[C@]3(C)C(=CCC4[C@@]5(C)CC[C@H](O[C@@H]6O[C@H](C(=O)O)[C@@H](O)[C@H](O)[C@H]6O)C(C)(C)C5CC[C@]43C)C2C1` (some centres undefined) yielded a viability (% of control) [1] of 87.4% [at 9.25 µM] and a viability, % of control [2] of 104% [at 9.25 µM].
For `Cc1ccc(NS(=O)(=O)c2cc3c(cc2N[C@@H](C)CO)NC(=O)CC3)cc1C`, the Potency [1] was 20.6 µM (active) and the Potency [2] was 20.6 µM (active).
With `CC(=O)c1c(O)cc2cccc3c2c1CC(C)(O)O3` (centres undefined) the Potency [1] was “inactive” and the Potency [2] was “inactive”.
In the case of `C=C1C(O)C(O)C2(CC3C(C)=CCC4C(C)(C(=O)O)CCCC34C)OC2C1O` (centres undefined), the Potency [1] is reported as “inactive” and the Potency [2] is reported as “inactive”.
In the case of `O=C(c1cc2c(cc1F)OC(c1ccc(F)cc1)(c1ccc(Cl)cc1Cl)O2)N1CCOCC1` (centres undefined), the Potency [1] is reported as “inactive” and the Potency [2] is reported as “inactive”.
For `C=CC(=O)N1CC(N2CCN(C(=O)CNc3cc(C4(C)CC4)c(Cl)cc3O)CC2)C1`, the Potency [1] was 18.6 µM (active) and the Potency [2] was 16.6 µM (active).
In the case of `C#Cc1cnc2[nH]c(=O)n(C(CC)CC)c2n1`, the Potency [1] is reported as “inactive” and the Potency [2] is reported as “inactive”.
In the case of `Nc1nc(Nc2ccc3c(c2)CCC(N2CCCC2)CC3)nn1-c1cc2c(nn1)-c1ccccc1CCC2` (centres undefined), the Potency [1] is reported as 0.231 µM (active) and the Potency [2] is reported as 0.366 µM (active).
Work on `C[C@@H]1O[C@@H](O[C@H]2[C@H](O[C@H]3CC[C@@]4(C)C(CC[C@]5(C)C4CC=C4C6CC(C)(C)CC[C@]6(C(=O)O[C@@H]6O[C@H](CO[C@@H]7O[C@H](CO)[C@@H](O[C@@H]8O[C@@H](C)[C@H](O)[C@@H](O)[C@H]8O)[C@H](O)[C@H]7O)[C@@H](O)[C@H](O)[C@H]6O)CC[C@]45C)[C@]3(C)CO)OC[C@H](O)[C@@H]2O)[C@H](O)[C@H](O)[C@H]1O` (some centres undefined) yielded a viability (% of control) [1] of 69.6% [at 9.25 µM] and a viability, % of control [2] of 88.1% [at 9.25 µM].
With `C=C(CO)C12OC1C1(C)C(=CC2=O)C(O)C(O)CC1C` (centres undefined) the Potency [1] was “inactive” and the Potency [2] was “inactive”.
For `CC(=O)N[C@H]1CCN(c2ccc(C3=NOC(CN[S+](=O)([O-])C(C)C)C3)cc2F)C1` (some centres undefined), the Potency [1] was “inactive” and the Potency [2] was 13 µM (active).
